Bioassay records (PubChem)
BAZ2B inh: inhibitors of human BAZ2B bromodomain. Q9UIF8. AlphaScreen BAZ2B-H3K14Ac peptide displacement. Potency, µM (highest dose often 114 µM), most hits filed as inhibitors. 4.4% of 360,000 active. AID 504333; note: nearly all actives have a fitted effect of over 60% in size
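AlphaScreen displacement of biotin-H3(5-23)K14Ac peptide (50 nM final) from BAZ2B (50 nM final) in PBS pH 7.4, 0.01% Tween-20; complex preformed 30 min RT, then compounds (top 110 uM) 30 min RT, beads 20 min dark.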
HP1b binding inh: inhibitors of HP1-beta chromodomain binding to methylated histone tails | P83916 | AlphaScreen HP1-beta / biotin-H3K9me3 peptide binding | Potency, µM (series often up to 114 µM), hits mostly inhibitors | 0.56% of 390,000 active | AID 540317; note: nearly all actives have a fitted effect of over 70% in size
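AlphaScreen: HP1-beta (50 nM) preformed 30 min with biotin-H3(1-18)K9me3 peptide (50 nM) in PBS pH 7.4, 0.01% Tween-20. Compound added for 30 min at RT, then streptavidin donor/nickel chelate acceptor beads (10 ug/mL) for 30 min.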
PLK1 PBD inh: blocks phosphopeptide binding to human PLK1 polo-box domain; P53350; Plk1 PBD binding of FITC phosphopeptide, fluorescence polarization; Potency, µM, usual class: inhibitors; 2.8% of 360,000 active; AID 720504; note: series mostly up to about 57 µM; nearly all actives have a fitted effect of over 65% in size
ALOX12 inh: blocks human arachidonate 12S-lipoxygenase | AID 1671190 | purified 12hLO, xylenol orange hydroperoxide absorbance | Potency, µM (series often up to 108 µM), usual class: inhibitors | 1.1% of 580,000 active | P18054
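Hydroperoxide product was detected by ferrous iron/xylenol orange as the 573 to 405 nm absorbance ratio. Arachidonic acid at 40 uM (final) was turned over for 30 min at room temperature by 150 nM human 12hLO, pH 7.0 Hepes buffer, after 15 min compound preincubation.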
G9a block: inhibitors of human histone lysine methyltransferase G9a; G9a H3K9 monomethylation, AlphaScreen, 2 h; Potency, µM (doses to about 102 µM), most hits filed as inhibitors; 8.8% of 350,000 active; AID 504332; note: nearly all actives have a fitted effect of over 75% in size
Target sequence (Q96KQ7 913-1193 limits assumed): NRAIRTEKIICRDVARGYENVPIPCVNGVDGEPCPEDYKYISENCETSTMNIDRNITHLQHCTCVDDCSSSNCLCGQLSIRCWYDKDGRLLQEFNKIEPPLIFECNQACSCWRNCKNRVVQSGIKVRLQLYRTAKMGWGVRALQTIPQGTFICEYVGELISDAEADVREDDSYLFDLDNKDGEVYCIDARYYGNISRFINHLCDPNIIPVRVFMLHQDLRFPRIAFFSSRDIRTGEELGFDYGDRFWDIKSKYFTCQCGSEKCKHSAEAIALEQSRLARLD
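Using a bead-based AlphaScreen, monomethylated H3K9 product from 2 h room-temperature reactions (G9a 20 nM, peptide 500 nM, SAM 20 uM) was detected with 0.5 ug/mL rabbit anti-H3K9me1 antibody.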
JMJD2A Tudor inh: inhibitors of human JMJD2A Tudor domain; O75164; Potency, µM (doses to about 114 µM), actives largely listed as inhibitors; 4.4% of 390,000 active; AlphaScreen JMJD2A-Tudor / H3K4me3 peptide binding; note: nearly all actives have a fitted effect of over 50% in size
12-hLO 8HQ R1: confirmation of human 12-lipoxygenase inhibitors, 8HQ series round 1. shares compounds with BAZ2B inh. purified 12-hLO, cuvette UV 234 nm product formation. 60% of 35 active. Potency, µM, most hits filed as inhibitors;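 active = compounds that slowed 12-hLO product formation enough to yield a measured IC50 potency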
JMJD2E inh-1: blocks human JMJD2E demethylase activity; shares compounds with BAZ2B inh; JMJD2E demethylase, FDH-coupled NADH fluorescence; Potency, µM (doses to about 57 µM), most hits filed as inhibitors; 89% of 130 active; AID 493212
Target sequence (B2RXH2 1-337 limits assumed): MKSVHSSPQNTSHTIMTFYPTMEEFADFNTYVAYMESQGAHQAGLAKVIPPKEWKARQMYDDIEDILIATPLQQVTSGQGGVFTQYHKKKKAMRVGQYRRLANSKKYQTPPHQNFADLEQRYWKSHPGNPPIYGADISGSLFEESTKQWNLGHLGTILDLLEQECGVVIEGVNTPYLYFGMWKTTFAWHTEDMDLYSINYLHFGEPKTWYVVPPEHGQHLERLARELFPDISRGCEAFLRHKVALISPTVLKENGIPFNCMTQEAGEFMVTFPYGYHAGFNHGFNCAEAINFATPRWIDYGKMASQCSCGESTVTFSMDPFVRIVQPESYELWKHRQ
ME-1 prolif: reduces ME-1 leukemia cell proliferation. 20% of 140 active. Potency, µM (top dose mostly 56.1 µM), usual class: inhibitors. AID 504370. ME-1 cell proliferation, ATP luminescence, 48 h. shares compounds with BAZ2B inh
JMJD2E inh-2: confirmation of inhibitors of human JMJD2E demethylase; shares compounds with JMJD2A Tudor inh; Potency, µM (series often up to 56.8 µM), actives largely listed as inhibitors; 93% of 140 active; Recombinant JMJD2E, FDH-coupled NADH fluorescence (FDH is formaldehyde dehydrogenase)
FDH inh: counter-screen for JMJD2E inhibitors: Pseudomonas putida formaldehyde dehydrogenase | FDH enzyme assay, NADH fluorescence kinetic | 10% of 140 active | shares compounds with JMJD2A Tudor inh | AID 2680 | Potency, µM (top dose mostly 56.7 µM), hits mostly inhibitors
JMJD2E MS inh: human KDM4E demethylase inhibition. 90% of 45 active. Potency, µM, usual class: inhibitors. shares compounds with JMJD2A Tudor inh. recombinant JMJD2E demethylation, MALDI-TOF-MS. AID 2688;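 active = compounds whose IC50 for blocking JMJD2E demethylation is below 100 µM; inconclusive = dose dependent effect but IC50 above 100 µM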
Numbers stand for hits; 0 = inactive; ? = inconclusive; - = no result given; [ ] = another dose, or the depositor's remark. Compounds with a hit are over-represented: about 9% of the library has one in this group of screens. Unless noted, calls come from the whole dose curve; as a rule, active = well fitted curve in the direction sought with a large enough effect; inconclusive = small, poorly fitted or top-dose-only effect, or another doubt; inactive = no such curve, though single readings can be large; an effect the other way counts as inactive or inconclusive.

SMILES	BAZ2B inh	HP1b binding inh	PLK1 PBD inh	ALOX12 inh	G9a block	JMJD2A Tudor inh	ME-1 prolif	others
CSc1nc(N)c2ncn([C@@H]3O[C@H](COP(=O)(O)OP(=O)(O)OP(=O)(O)O)[C@@H](O)[C@H]3O)c2n1	-	-	-	?	0	-	-
CCN1CCN(c2nccc(Cl)n2)C(=O)C1	-	-	-	0	-	-	-
Oc1ccc(CNc2ccc(C(F)(F)F)cc2F)c2cccnc12	-	-	-	-	-	50µM	-	JMJD2E inh-1=2.2µM;JMJD2E inh-2=2.2µM;FDH inh=0;JMJD2E MS inh=20
c1ccc(CSc2ccc(-c3ccccn3)nn2)nc1	4.5µM	0	0	0	0	?	?
Oc1ccc(/C=N/NC(=S)Nc2cccnc2)c(O)c1	2.8µM	0	?	?	25µM	40µM	14µM
CCn1ccnc1CN1CCCC(CO)(Cc2cccc(Cl)c2)C1 (stereo not drawn)	-	-	-	0	-	-	-
CCNC1=C(Cl)C(=O)c2ccccc2C1=O	35µM	?	0	0	?	50µM	?
Cc1ccccc1NC(=S)N(CCN(C)C)C(C)c1ccccn1 (stereo not drawn)	?	0	0	0	0	0	0
COc1cc(C2c3cc4c(cc3C(OC3OC5COC(C)O[C@@H]5C(O)C3O)C3COC(=O)C23)OCO4)cc(OC)c1O (stereo partly drawn)	-	-	-	-	0[2.33 µM]	-	0.79µM
CC(C)CC1C(=O)N(Cc2cn(Cc3ccco3)nn2)CCS(=O)(=O)N1Cc1ccc(-c2ccc(F)cc2)cc1 (stereo not drawn)	-	-	0	?	-	-	-
COc1ccc(C(=O)Nc2ccc(C)cc2)cc1S(=O)(=O)NC1CCCC1	-	-	-	0	-	-	-
O=C(NN1C(=O)CSC1=S)C(=O)NN1C(=O)CSC1=S	?	0	0	0	?	32µM	0
O=c1[nH]cc(I)cc1I	0	0	0	0	0	0	0
CC(=O)NC(c1ccco1)c1cc(Cl)c2ccc(N3CCCCC3)nc2c1O (stereo not drawn)	?	-	-	-	4µM	-	-	12-hLO 8HQ R1=0;JMJD2E inh-1=20µM
Cc1ccc(NC(=O)C(Cc2ccccc2)n2cccc2)cc1 (stereo not drawn)	0	0	0	?	0	0	-
Cc1c2c(c(O)c3c(O)cccc13)C(=O)O[C@H]2C1C(N(C)C)C(O)=C(C(N)=O)C(=O)[C@H]1O (stereo partly drawn)	-	-	-	-	-	-	0
CCOC(=O)c1oc2ccccc2c1NC(=O)C(C)(C)C	0	0	0	0	0	0	-
Oc1ccc(/C=N/NC(=S)Nc2cccnc2)c(O)c1O	2.2µM	5µM	6.7µM	?	0	3.5µM	?
O=Cc1ccc(C(=O)O)cc1	0	0	0	0	0[0.501 µM]	0	-
COc1ccc2c(c1)[nH]c1c(=O)n(/N=C/c3ccc(OC)c(CN4CCCC4)c3)cnc12	0	0	?	?	0[12.7 µM]	0[11.4 µM]	-
CS(=O)(=O)c1nsc2nc(=O)c(/C=C3\C=Nc4ccccc43)c(N)n12	0	0	0	?	?	0	-
N[C@H](Cc1ccc(O)c(O)c1)C(=O)O	-	-	-	-	18µM	-	0
CN(C)CCCNC(=S)/N=c1\sccn1Cc1ccccc1Cl	0	0	0	0	0	0	-
CC(=O)Oc1cc(-c2coc3cc(OC(C)=O)c(OC(C)=O)c(OC(C)=O)c3c2=O)cc(OC(C)=O)c1OC(C)=O	-	-	-	-	0[2.33 µM]	-	0
CN(Cc1ccno1)C(=O)c1cccc(CC2CCNCC2)c1	-	-	-	0	-	-	-
SMILES	BAZ2B inh	HP1b binding inh	PLK1 PBD inh	ALOX12 inh	G9a block	JMJD2A Tudor inh	ME-1 prolif	others
O=C(O)c1ccc(O)cc1O	0	0	0	0	0[0.501 µM]	0	-
Cc1nc2ccccc2c(=O)n1NC(=O)c1ccco1	0	0	0	0	0	0	-
CC1CCCN(C(=O)CSc2n[nH]c(-c3cccs3)n2)C1 (stereo not drawn)	0	0	0	0	0	0	-
COc1cc(C(=O)Nc2nccs2)c(Br)c(OC)c1OC	0	0	0	?	0[12.7 µM]	0	-
O=C1c2ccccc2C(=O)N1/N=C/c1ccc(O)c(O)c1O	?	22µM	13µM	-	?	22µM	?
CCOC(=O)[C@H](CCc1ccccc1)N[C@@H](C)C(=O)N1[C@H](C(=O)O)C[C@H]2CCCC[C@@H]21	-	-	-	-	0	-	0
NC(Cc1ccc(O)c(O)c1)C(=O)O (stereo not drawn)	-	-	-	-	-	-	?
Cc1ccc2cc(/C=N/NC(=O)c3ccc(F)cc3)c(Cl)nc2c1	0	0	0	0	0	0	-
COc1ccccc1-c1cc(=O)c2c(O)ccc([N+](=O)[O-])c2o1	0	0	0	0	0	0	-
COc1ccc(-c2csc(N)n2)cc1	0	0	0	0	?	0	0
Cc1cc(C(=O)NC2Cc3ccccc3C2)c(C)o1	0	0	0	0	-	0	0
COCCN(CCOC)S(=O)(=O)c1ccc(C(=O)Nc2nc(-c3ccncc3)cs2)cc1	0	0	0	0	0	0	-
Cc1ccc(NCc2ccc(O)c3ncccc23)c(F)c1	-	-	-	-	-	18µM	-	JMJD2E inh-1=0.71µM;JMJD2E inh-2=8.1µM;FDH inh=0;JMJD2E MS inh=11
CC(=O)Oc1cc2cccc(OC(C)=O)c(=O)c2c(OC(C)=O)c1OC(C)=O	1.6µM	?	?	-	2.8µM	8.9µM	?
Cc1c(Cl)cccc1NC(=S)N(CCN(C)C)C(C)c1ccccn1 (stereo not drawn)	50µM	0	0	0	0	0	0
O=c1oc2c(O)c(O)cc3c(=O)oc4c(O)c(O)cc1c4c23	0.79µM	?	8.4µM	?	1.3µM	0.71µM	0
Fc1ccc([C@H]2CCNCC2COc2ccc3c(c2)OCO3)cc1 (stereo partly drawn)	-	-	-	-	0[2.33 µM]	-	0
Cc1ccnc(Sc2ccc([N+](=O)[O-])cn2)n1	0	0	0	0	0	0	-
